Source: the supplement of paper PMC4022240
± gives the standard deviation.

Assays:
Assay in all cases: peptide microarray binding signal (635 nm), min-max normalized on array (fraction of array maximum); higher = stronger binding
[1] = target: T1, HaloTag-ATRX ADD domain (163-292)
T1 chain: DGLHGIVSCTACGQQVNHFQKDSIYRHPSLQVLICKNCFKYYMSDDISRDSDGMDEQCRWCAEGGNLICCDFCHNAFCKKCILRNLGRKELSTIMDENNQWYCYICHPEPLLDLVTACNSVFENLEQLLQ
In short: (§1)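 Two probe formats were used for 1 h at 4°C: biotin-labelled HaloTag reader fusions (10 nM to 1 μM) with streptavidin-Alexa Fluor 647, and rabbit histone antibodies (1:10,000 to 1:2,000) with anti-rabbit Alexa 647. Both were applied to nitrocellulose arrays of histone 13-mer peptide–cellulose conjugates printed in triplicate with a Cy3 tracer and blocked overnight at 4°C. Signal was read at 635 nm and misprints at 532 nm on an Axon GenePix 4000B. Binding signal is expressed as the triplicate-spot mean intensity, min-max scaled for each library.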

[2] = target: HaloTag-ING2 PHD (mouse Ing2 200-280)
In short: as §1

[3] = target: anti-H3K4me3 antibody ab8580
In short: as §1

[4] = target: anti-H3K9me3 antibody ab8898
In short: as §1

[5] = peptide region: H4 8-19, peptide modifications: H4K8ac H4K16ac, binder concentration: 1:2,000 dilution
[6] = peptide region: H4 8-19, peptide modifications: H4K8ac H4K16ac, binder concentration: 1:10,000 dilution
[7] = peptide region: H4 8-19, peptide modifications: H4K12ac H4K16ac, binder concentration: 1:2,000 dilution
[8] = peptide region: H4 8-19, peptide modifications: H4K12ac H4K16ac, binder concentration: 1:10,000 dilution
[9] = peptide region: H4 8-19, peptide modifications: H4K16ac H4R17me1, binder concentration: 1:2,000 dilution
[10] = peptide region: H4 8-19, binder concentration: 1:2,000 dilution
[11] = peptide region: H4 8-19, binder concentration: 1:10,000 dilution
[12] = peptide region: H4 1-13, peptide modifications: H4S1ph H4K12ac, binder concentration: 1:2,000 dilution
[13] = peptide region: H4 1-13, peptide modifications: H4S1ph H4K12ac, binder concentration: 1:10,000 dilution
[14] = peptide region: H4 8-19, peptide modifications: H4R17me1, binder concentration: 1:2,000 dilution
[15] = peptide region: H4 8-19, peptide modifications: H4R17me1, binder concentration: 1:10,000 dilution
[16] = peptide region: H4 8-19, peptide modifications: H4K16ac H4R17cit, binder concentration: 1:2,000 dilution
[17] = peptide region: H4 8-19, peptide modifications: H4K8ac H4K12ac, binder concentration: 1:2,000 dilution
[18] = peptide region: H4 8-19, peptide modifications: H4K8ac H4K12ac, binder concentration: 1:10,000 dilution
[19] = peptide region: H4 8-19, peptide modifications: H4R17cit, binder concentration: 1:2,000 dilution
[20] = peptide region: H4 8-19, peptide modifications: H4R17cit, binder concentration: 1:10,000 dilution
[21] = peptide region: H4 1-13, peptide modifications: H4S1ph H4R3cit, binder concentration: 1:2,000 dilution
[22] = peptide region: H4 1-13, peptide modifications: H4S1ph H4R3cit, binder concentration: 1:10,000 dilution
[23] = peptide region: H4 1-13, peptide modifications: H4S1ph H4R3me2s, binder concentration: 1:2,000 dilution
[24] = peptide region: H4 1-13, peptide modifications: H4S1ph H4R3me2s, binder concentration: 1:10,000 dilution

Binder: KGLGKGGAKRHRK [H4 8-19 Kac G L G K G G A Kac R H R K]
- peptide microarray binding signal ([1]; peptide region: H4 8-19, peptide modifications: H4K8ac H4K16ac, binder concentration: 50 nM): 0.000439 ± 1.5e-05
- peptide microarray binding signal ([1]; peptide region: H4 8-19, peptide modifications: H4K8ac H4K16ac, binder concentration: 500 nM): 9.52e-05 ± 1e-06
- peptide microarray binding signal ([2]; peptide region: H4 8-19, peptide modifications: H4K8ac H4K16ac, binder concentration: 10 nM): 0.0043 ± 0.0012
- peptide microarray binding signal ([2]; peptide region: H4 8-19, peptide modifications: H4K8ac H4K16ac, binder concentration: 100 nM): 0.000283
- peptide microarray binding signal [3, 5]: 0.000113
- peptide microarray binding signal [3, 6]: 0.00143 ± 0.00034
- peptide microarray binding signal [4, 5]: 4.53e-05
- peptide microarray binding signal [4, 6]: 5.77e-05 ± 6.6e-07

Binder: KGLGKGGAKRHRK [H4 8-19 K G L G Kac G G A Kac R H R K]
- peptide microarray binding signal ([1]; peptide region: H4 8-19, peptide modifications: H4K12ac H4K16ac, binder concentration: 50 nM): 0.000188 ± 6.2e-06
- peptide microarray binding signal ([1]; peptide region: H4 8-19, peptide modifications: H4K12ac H4K16ac, binder concentration: 500 nM): 0.000333 ± 1.3e-05
- peptide microarray binding signal ([2]; peptide region: H4 8-19, peptide modifications: H4K12ac H4K16ac, binder concentration: 10 nM): 0.00215 ± 0.00035
- peptide microarray binding signal ([2]; peptide region: H4 8-19, peptide modifications: H4K12ac H4K16ac, binder concentration: 100 nM): 0.000142 ± 1.7e-06
- peptide microarray binding signal [3, 7]: 0
- peptide microarray binding signal [3, 8]: 5.71e-05
- peptide microarray binding signal [4, 7]: 0
- peptide microarray binding signal [4, 8]: 0

Binder: KGLGKGGAKRHRK [H4 8-19 K G L G K G G A Kac Rme H R K]
- peptide microarray binding signal ([1]; peptide region: H4 8-19, peptide modifications: H4K16ac H4R17me1, binder concentration: 500 nM): 0.000143 ± 2.7e-06
- peptide microarray binding signal ([2]; peptide region: H4 8-19, peptide modifications: H4K16ac H4R17me1, binder concentration: 100 nM): 0.000425 ± 4.9e-06
- peptide microarray binding signal [3, 9]: 7.55e-05 ± 8.5e-07
- peptide microarray binding signal [4, 9]: 3.02e-05 ± 3.4e-07

Binder: KGLGKGGAKRHRK [H4 8-19 K G L G K G G A K R H R K]
- peptide microarray binding signal ([1]; peptide region: H4 8-19, binder concentration: 50 nM): 0.00495 ± 5.5e-05
- peptide microarray binding signal ([1]; peptide region: H4 8-19, binder concentration: 500 nM): 0.0131 ± 0.0015
- peptide microarray binding signal ([2]; peptide region: H4 8-19, binder concentration: 10 nM): 0.00466 ± 0.00021
- peptide microarray binding signal ([2]; peptide region: H4 8-19, binder concentration: 100 nM): 0.0136 ± 0.0014
- peptide microarray binding signal [3, 10]: 0.000793 ± 4.3e-05
- peptide microarray binding signal [3, 11]: 0.00154 ± 3e-05
- peptide microarray binding signal [4, 10]: 0.000529 ± 1.3e-05
- peptide microarray binding signal [4, 11]: 0.0011 ± 1.1e-05

Binder: SGRGKGGKGLGKG [H4 1-13 Sph G R G K G G K G L G Kac G]
- peptide microarray binding signal ([1]; peptide region: H4 1-13, peptide modifications: H4S1ph H4K12ac, binder concentration: 50 nM): 0.00392 ± 0.00035
- peptide microarray binding signal ([1]; peptide region: H4 1-13, peptide modifications: H4S1ph H4K12ac, binder concentration: 500 nM): 0.0105 ± 0.00038
- peptide microarray binding signal ([2]; peptide region: H4 1-13, peptide modifications: H4S1ph H4K12ac, binder concentration: 10 nM): 0.00269 ± 6.6e-05
- peptide microarray binding signal ([2]; peptide region: H4 1-13, peptide modifications: H4S1ph H4K12ac, binder concentration: 100 nM): 0.00893 ± 0.00049
- peptide microarray binding signal [3, 12]: 0.000378 ± 1e-05
- peptide microarray binding signal [3, 13]: 0.000742 ± 1.3e-05
- peptide microarray binding signal [4, 12]: 0.000649 ± 0.00018
- peptide microarray binding signal [4, 13]: 0.00075 ± 7.9e-06

Binder: KGLGKGGAKRHRK [H4 8-19 K G L G K G G A K Rme H R K]
- peptide microarray binding signal ([1]; peptide region: H4 8-19, peptide modifications: H4R17me1, binder concentration: 50 nM): 0.00987 ± 0.0027
- peptide microarray binding signal ([1]; peptide region: H4 8-19, peptide modifications: H4R17me1, binder concentration: 500 nM): 0.016 ± 0.0014
- peptide microarray binding signal ([2]; peptide region: H4 8-19, peptide modifications: H4R17me1, binder concentration: 10 nM): 0.00352 ± 6.8e-05
- peptide microarray binding signal ([2]; peptide region: H4 8-19, peptide modifications: H4R17me1, binder concentration: 100 nM): 0.00865 ± 0.00034
- peptide microarray binding signal [3, 14]: 0.00119 ± 0.0002
- peptide microarray binding signal [3, 15]: 0.00148 ± 8e-05
- peptide microarray binding signal [4, 14]: 0.00112 ± 4.3e-05
- peptide microarray binding signal [4, 15]: 0.00138 ± 1.4e-05

Binder: KGLGKGGAKRHRK [H4 8-19 K G L G K G G A Kac Rcit H R K]
- peptide microarray binding signal ([1]; peptide region: H4 8-19, peptide modifications: H4K16ac H4R17cit, binder concentration: 500 nM): 0.000476 ± 1.3e-05
- peptide microarray binding signal ([2]; peptide region: H4 8-19, peptide modifications: H4K16ac H4R17cit, binder concentration: 100 nM): 7.09e-05 ± 1.5e-06
- peptide microarray binding signal [3, 16]: 3.78e-05 ± 4.3e-07
- peptide microarray binding signal [4, 16]: 0

Binder: KGLGKGGAKRHRK [H4 8-19 Kac G L G Kac G G A K R H R K]
- peptide microarray binding signal ([1]; peptide region: H4 8-19, peptide modifications: H4K8ac H4K12ac, binder concentration: 50 nM): 0.000251 ± 1.2e-05
- peptide microarray binding signal ([1]; peptide region: H4 8-19, peptide modifications: H4K8ac H4K12ac, binder concentration: 500 nM): 0.000143 ± 2.7e-06
- peptide microarray binding signal ([2]; peptide region: H4 8-19, peptide modifications: H4K8ac H4K12ac, binder concentration: 10 nM): 0.00567 ± 0.0013
- peptide microarray binding signal ([2]; peptide region: H4 8-19, peptide modifications: H4K8ac H4K12ac, binder concentration: 100 nM): 0.000496
- peptide microarray binding signal [3, 17]: 0.000113
- peptide microarray binding signal [3, 18]: 0.00165 ± 0.00042
- peptide microarray binding signal [4, 17]: 6.04e-05 ± 6.8e-07
- peptide microarray binding signal [4, 18]: 5.77e-05 ± 6.6e-07

Binder: KGLGKGGAKRHRK [H4 8-19 K G L G K G G A K Rcit H R K]
- peptide microarray binding signal ([1]; peptide region: H4 8-19, peptide modifications: H4R17cit, binder concentration: 50 nM): 0.0003448 ± 3.2e-06
- peptide microarray binding signal ([1]; peptide region: H4 8-19, peptide modifications: H4R17cit, binder concentration: 500 nM): 0.000381 ± 4e-06
- peptide microarray binding signal ([2]; peptide region: H4 8-19, peptide modifications: H4R17cit, binder concentration: 10 nM): 0.00191 ± 4e-05
- peptide microarray binding signal ([2]; peptide region: H4 8-19, peptide modifications: H4R17cit, binder concentration: 100 nM): 0.000354 ± 4.1e-06
- peptide microarray binding signal [3, 19]: 7.55e-05 ± 8.5e-07
- peptide microarray binding signal [3, 20]: 0.000685 ± 1.5e-05
- peptide microarray binding signal [4, 19]: 3.02e-05 ± 3.4e-07
- peptide microarray binding signal [4, 20]: 0

Binder: SGRGKGGKGLGKG [H4 1-13 Sph G Rcit G K G G K G L G K G]
- peptide microarray binding signal ([1]; peptide region: H4 1-13, peptide modifications: H4S1ph H4R3cit, binder concentration: 50 nM): 0.00335 ± 0.00024
- peptide microarray binding signal ([1]; peptide region: H4 1-13, peptide modifications: H4S1ph H4R3cit, binder concentration: 500 nM): 0.00524 ± 0.00019
- peptide microarray binding signal ([2]; peptide region: H4 1-13, peptide modifications: H4S1ph H4R3cit, binder concentration: 10 nM): 0.00281 ± 4.1e-05
- peptide microarray binding signal ([2]; peptide region: H4 1-13, peptide modifications: H4S1ph H4R3cit, binder concentration: 100 nM): 0.00418 ± 0.0002
- peptide microarray binding signal [3, 21]: 0.000378 ± 3.9e-06
- peptide microarray binding signal [3, 22]: 0.000685 ± 7.2e-06
- peptide microarray binding signal [4, 21]: 0.000136
- peptide microarray binding signal [4, 22]: 0.00121 ± 0.00012

Binder: SGRGKGGKGLGKG [H4 1-13 Sph G Rme2s G K G G K G L G K G]
- peptide microarray binding signal ([1]; peptide region: H4 1-13, peptide modifications: H4S1ph H4R3me2s, binder concentration: 50 nM): 0.0052 ± 0.0008
- peptide microarray binding signal ([1]; peptide region: H4 1-13, peptide modifications: H4S1ph H4R3me2s, binder concentration: 500 nM): 0.00852 ± 0.00024
- peptide microarray binding signal ([2]; peptide region: H4 1-13, peptide modifications: H4S1ph H4R3me2s, binder concentration: 10 nM): 0.00346 ± 0.00014
- peptide microarray binding signal ([2]; peptide region: H4 1-13, peptide modifications: H4S1ph H4R3me2s, binder concentration: 100 nM): 0.00865 ± 0.00015
- peptide microarray binding signal [3, 23]: 0.00119 ± 0.0001
- peptide microarray binding signal [3, 24]: 0.0012 ± 1.2e-05
- peptide microarray binding signal [4, 23]: 0.000408 ± 1.8e-05
- peptide microarray binding signal [4, 24]: 0.000923 ± 9.6e-06
